Results: PubChem BioAssay AID1851 (National Center for Advancing Translational Sciences (NCATS), 2009)
Among all 16,000 compounds or so, about 5,100 (32%) were called active. About 25% were inconclusive and are not listed. Calls come from the whole dose curve; as a rule, active = well fitted curve in the direction sought with a large enough effect; inconclusive = small, poorly fitted or top-dose-only effect, or effect the other way; inactive = no such curve, though single readings can be large or run the other way. Some of the results follow.

These molecules were tested against Cytochrome P450 3A4 (Homo sapiens) (UniProt P08684) (assay: Cytochrome panel assay with activity outcomes). Settings: recombinant CYP, pro-luciferin dealkylation, luminescence, p450-cyp3a4; series mostly up to 57.1 µM; activity, negative = inhibition: at the top concentration.
Cytochrome P450 3A4 (Homo sapiens), sequence (P08684 whole entry, looked up): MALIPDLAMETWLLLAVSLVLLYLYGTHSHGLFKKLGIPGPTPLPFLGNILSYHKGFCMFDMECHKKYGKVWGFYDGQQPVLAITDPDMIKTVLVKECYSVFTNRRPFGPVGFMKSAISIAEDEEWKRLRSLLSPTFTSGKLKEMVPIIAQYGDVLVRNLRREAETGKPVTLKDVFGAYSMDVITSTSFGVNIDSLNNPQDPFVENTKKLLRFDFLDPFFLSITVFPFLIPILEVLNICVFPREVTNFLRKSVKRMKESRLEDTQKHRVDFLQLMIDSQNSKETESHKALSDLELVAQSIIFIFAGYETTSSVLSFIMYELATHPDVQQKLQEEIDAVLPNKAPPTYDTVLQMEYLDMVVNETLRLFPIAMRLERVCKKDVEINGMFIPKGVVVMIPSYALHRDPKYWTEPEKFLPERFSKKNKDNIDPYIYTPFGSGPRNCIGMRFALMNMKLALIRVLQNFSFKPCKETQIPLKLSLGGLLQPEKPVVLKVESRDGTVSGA
% is set by controls: 0 for no effect and ±100 for the full control effect.

activity, negative = inhibition, inactive:
CCC(=S)/C=C1\Sc2ccccc2N1CCCS(=O)(=O)O 19.1%
O=c1/c(=C\c2ccc(O)cc2)sc2n1C(c1ccccc1)C(c1ccccc1)=NN=2 (stereo not given) 20.5% [at 0.457 µM]
CC(C)c1ccc(NC(=O)N(CCc2nc3ccccc3[nH]2)C2CCCC2)cc1 -18.7% [at 2.29 µM]
Nc1nc(NCc2ccccc2)nc(Nc2cccc(F)c2)c1[N+](=O)[O-] -2.74%
CC(=O)Nc1c(C)nn(-c2ccc(C)c(C)c2)c1C -3.89% [at 11.4 µM]
Cc1cc(-c2cc(C)c(O)c(C(C)(C)C)c2)cc(C(C)(C)C)c1O -12.3% [at 11.4 µM]
Cc1cc(=O)n2c3ccccc3n(CC(O)CN3CCCCC3)c2c1C#N (stereo not given) 8.05%
Cc1noc(C)c1C(=O)N1CCC[C@@]2(CCN(c3ncccn3)C2)C1 -27.9%
Cc1cccc(Sc2c([N+](=O)[O-])ncn2C)n1 -3.51%
Cc1ccccc1CNc1ncnc2c1ncn2[C@@H]1O[C@@H](CO)[C@H](O)[C@@H]1O 2.17%
C/C(=C/C(=O)NCc1ccccc1)C(=O)O 9.5%
Cc1cccc(OCC(=O)N2CCC(N3CCCCCC3)CC2)c1 -29.2%
Cc1occc1C(=O)NNC(=O)c1ccc(F)cc1 18.8%
C#CCCCO/N=C1/[C@H]2O[C@@H]2[C@@H](O)[C@H]2[C@H]1CCn1c(=O)n(Cc3cc4c(cc3Cl)OCO4)c(=O)n12 -10.8% [at 11.4 µM]
CC(=O)c1cccc(NC(=O)Oc2ccccc2)c1 14.9%
CN1CCN(c2ncc3nc(-c4ccc(Cl)cc4)c(=O)n(CCC#N)c3n2)CC1 10.9%
O=C(O)[C@@H]1[C@@H](C(=O)NCc2ccccn2)[C@@H]2C=C[C@@H]1O2 -5.18% [at 11.4 µM]
O=c1n(-c2ccccc2)c(=O)n2n1CC[C@H]1/C(=N\OCc3ccccc3)[C@H]3O[C@@H]3[C@@H](O)[C@@H]12 -7.77% [at 11.4 µM]
CCc1ccc(N2CC(C(=O)N/N=C/c3cccc([N+](=O)[O-])c3)CC2=O)cc1 (stereo not given) -50%
O=C(O)[C@@H]1[C@@H]2C[C@H]([C@@H](Br)[C@H]2N2C(=O)CCC2=O)[C@@H]1C(=O)O 2.42% [at 11.4 µM]
CC(C)Cn1cnc2c(SCc3ccccn3)nc(N)nc21 -22.1% [at 11.4 µM]
Cc1cccc(NC2=NC(=S)N(c3ccc(C(=O)O)cc3)C23CCCCC3)c1 10.4% [at 2.29 µM]
O=[N+]([O-])c1nccn1C[C@H](O)CN1CCCCC1 -20.2% [at 11.4 µM]
O=C(Nc1cccc(F)c1)N1CCC2(CC1)CCN(C(=O)c1cnccn1)CC2 7.18%
O=c1oc(-c2cccs2)nc2ccc(Br)cc12 -22.2%
O=C(Cc1ccccc1I)Nc1ccccc1 -28.6%
COc1ccc2c(c1)-c1ccccc1S(=O)(=O)N2C(C)=O -6.85%
O=C(O)[C@@H]1CCCN1Cc1ccc2c(c1)OCO2 -11.9% [at 11.4 µM]
O=C(O)c1ccc2c3c1cccc3c(=O)n1c3ccccc3nc21 -14.5%
OCCNc1nc(SCc2ccccc2)nc2sc3c(c12)CCC3 -25% [at 11.4 µM]
CCN1CCC[C@@H]1CNC(=O)c1cc(S(N)(=O)=O)ccc1OC -4.15%
COc1nnc(OC)c2ccccc12 3.31%
COC(Cc1nnc(SC)n1-c1ccc(Cl)cc1)OC -7.38%
O=C(N/N=C/c1ccco1)c1ccc(Br)o1 -15.3%
CO[C@@H](C(C)C)[C@@H](C)[C@@H]1OC(=O)C[C@@H]1O -9.77% [at 11.4 µM]
N=C(C[C@@H](O)COc1ccccc1-c1ccccc1)N1CCCCC1 -25.3%
CC(C)=CCC/C(C)=C/CO/N=C1/C[C@@H](O)[C@@H](O)[C@@H]2[C@@H]3C(=O)N(C(C)(C)C)C(=O)[C@H]3CC[C@@H]12 -26.7% [at 11.4 µM]
CC1CCOC2(O1)C(=O)N(CN1CCN(c3ccccc3F)CC1)c1ccccc12 (stereo not given) -17.6%
CCC[C@H]1C[C@H](C(=O)N[C@H]([C@@H]2O[C@H](SC)[C@@H](O)[C@H](O)[C@@H]2O)[C@H](C)O)N(C)C1 -11.4% [at 25.6 µM]
NC1=NC2(CCCCCC2)n2c(nc3ccccc32)N1 -12.8%
C[N+](C)(C)CCCCCNCC12CC3CC(CC(C3)C1)C2 -10.3%
Cc1scc(C(=O)NNC(=S)NCC2CCCO2)c1C (stereo not given) -19.7%
COc1ccc(C2=NOC(C(=O)NCCN3CCOCC3)C2)cc1 (stereo not given) -26.8%
Cc1cc(C2(c3cc(C)c(O)c(C(=O)O)c3)OS(=O)(=O)c3ccccc32)cc(C(=O)O)c1O 5.57% [at 11.4 µM]
COc1ccc(-c2ccc(=O)n(CC(=O)Nc3nnc(C(C)C)s3)n2)cc1OC -18%
CCOC(=O)N/N=C/c1ccccc1F -18.1%
COc1cccc(/C=c2/s/c(=C(\C#N)C(=O)N3CCOCC3)n(-c3ccccc3)c2=O)c1 5.7%
O=C(O)/C=C\C=C/c1ccc2c(c1)OCO2 -6.19% [at 11.4 µM]
Clc1ccc2c(c1)N(CCCN1CCCC13CCCCC3)c1ccccc1S2 -16.3% [at 11.4 µM]
CC[N+](C)(CC)CCN1C(=O)c2ccccc2S1(=O)=O 6.19% [at 11.4 µM]
COc1ccc2c(c1)c(CC(=O)O)c(C)n2C(=O)c1ccccc1 5.91%
O=C(Nc1ccccc1C(=O)O)c1ccc2ccccc2n1 23%
CCOC(=O)CCc1c(C)nc2ncnn2c1C -3.42%
CN(C)c1ccc(NC(=O)c2cccc(N3C(=O)C4C5C=CC(C5)C4C3=O)c2)cc1 (stereo not given) -26%
O=C(c1ccco1)N1CCC2(CC1)CCN(c1ccccc1)CC2 27.4%
CO[C@@H](NC(N)=O)C(=O)O -10.7% [at 11.4 µM]

AC50, active:
O=C(COc1ccc(Cl)cc1Cl)N/N=C/CCc1ccccc1 11.2 µM
CC(=O)Nc1c(S(=O)(=O)c2ccccc2)c2nc3ccccc3nc2n1Cc1ccccc1 4.47 µM
COc1ccccc1-n1c(SCC(=O)Nc2ccccc2F)nc2[nH]ncc2c1=O 14.1 µM
COc1cc(Br)c(C(C)NC(=O)c2cccc(Br)c2)cc1OC (stereo not given) 0.282 µM
CN(C)C(=O)c1ccc(-c2nc(NCc3ccccc3)c3ccccc3n2)cc1 15.8 µM
CC1(C)CC2(CC(C)(C(=O)CSc3nc4ccccc4s3)OC2=O)C(=O)O1 (stereo not given) 10 µM
Cn1c(OCc2ccc3c(c2)OCO3)nc2c1c(=O)n(Cc1ccc(Cl)c(Cl)c1)c(=O)n2C 3.55 µM
Cc1ccc(Nc2nnc(-c3ccc4c(c3)OCO4)o2)c(C)c1 3.16 µM
COc1ccccc1/C=C/C=N/N1CCN(Cc2ccc(Cl)cc2)CC1 14.1 µM
Cc1ccc(C)c(CN2C(=O)C3CCCN3c3ccc(C#N)cc32)c1 (stereo not given) 5.01 µM
Cc1ccccc1OC1C(=O)N(Cc2ccc3c(c2)OCO3)C1c1sccc1C (stereo not given) 0.794 µM
C[C@H]1C=C2C=C[C@H](C)[C@H](CC[C@@H]3C[C@@H](O)CC(=O)O3)[C@H]2[C@@H](OC(=O)[C@@H](C)CCO)C1 12.6 µM
COc1cccc(N(CC(=O)Nc2cccc(C(C)=O)c2)S(C)(=O)=O)c1 11.2 µM
COc1ncc2nc(-c3cccs3)c(=O)n(C)c2n1 15.8 µM
O=C1CC(SC(=Nc2ccccc2)Nc2ccccc2)C(=O)N1c1cccc(Cl)c1 (stereo not given) 11.2 µM
COc1ccc(CN(C(=O)Cc2cccs2)C(C(=O)NC2CCCC2)c2ccncc2)cc1 (stereo not given) 1 µM
Cc1ccc(-c2nnc(-c3ccccc3S(=O)(=O)Cc3ccc(Cl)cc3)o2)cc1 3.98 µM
C#CCCCO/N=C1/C[C@@H](O)[C@@H](O)[C@@H]2[C@H]3C(=O)N(c4ccc(F)cc4F)C(=O)[C@@H]3CC[C@H]12 3.98 µM
Cc1[nH]c2ccccc2c1/C=C(\C#N)C(=O)NC(C)c1ccccc1 (stereo not given) 7.08 µM
O=c1c(-c2cccs2)nc2cnc(N3CCNCC3)nc2n1Cc1cccs1 2.51 µM
COc1ccc2oc(-c3ccc(C)c(NC(=O)CSc4ccc(Cl)cc4)c3)nc2c1 11.2 µM
CCCNC(=O)CC(NS(=O)(=O)c1ccc(Cl)cc1)c1ccco1 (stereo not given) 22.4 µM
CNC(=O)[C@H](C)[C@@H]1C[C@@]1(C)[C@@H](NC(=O)OCc1ccccc1)c1ccccc1 2.51 µM
Cc1ccc(OCCCN2C(=O)C(=O)c3cccc(C)c32)cc1 15.8 µM
Nc1nc(Br)c2ccccc2c1-c1ccc(F)cc1 14.1 µM
COc1cccc(N(C(=O)Cn2nnc(-c3ccc(C)cc3)n2)C(C(=O)NC(C)(C)C)c2c[nH]c3ccccc23)c1 (stereo not given) 2.82 µM
CCCn1c(=O)c2[nH]c(-c3ccc(OCC(=O)NCCN)cc3)nc2n(CCC)c1=O 2.51 µM
CN(C)C(=O)c1ccc(-c2cncnc2NCc2cccnc2)cc1 5.01 µM
CC1=C(C(=O)Nc2cccnc2)C(c2cccnc2)n2nc(-c3cccs3)nc2N1 (stereo not given) 14.1 µM
Nc1ccc(N2C(=O)c3ccccc3C2=O)c(Cl)c1 15.8 µM
CN(C)c1ccc(-c2cncnc2Nc2ccc(F)cc2)cc1 0.794 µM
Cc1nn(C)c(Cl)c1NC(=O)OCc1ccc(Cl)cc1Cl 14.1 µM
Cc1c(Br)c([N+](=O)[O-])nn1C(C)C(=O)Nc1nccs1 (stereo not given) 20 µM
OC(Cc1nc2ccccc2[nH]1)c1ccccc1Cl (stereo not given) 10 µM
CCNc1ncc2nc(CCc3ccccc3)c(=O)n(CCC#N)c2n1 15.8 µM
COC(=O)[C@@]1(Cc2ccc(OC)cc2)[C@@H]2[C@@H](CC(=O)[C@H]2CC(=O)C(=O)N2CCCC2)CN1C(=O)c1ccccc1 0.794 µM
CCn1c(COc2ccccc2)nnc1SCC(=O)Nc1cc(OC)ccc1OC 10 µM

AC50, inactive:
CCOC(=O)n1ccn(C)c1=S
Cc1ccc(CSc2nc3c(c(SCC(=O)O)n2)CCCC3)cc1
